In the supplement of paper PMC10338343:
± gives the standard deviation.

What follows are sequences tested on MILI (PIWIL2) piRISC loaded with L1MC piRNA (26 nt) (assay: pre-steady-state target cleavage rate (min^-1); guide: L1MC piRNA 5'p-UAACUAAAUACUAUGCAAGCUGUAGG; higher = faster piRNA-guided slicing of the target). Conditions: auxiliary factor: 500 nM mouse GTSF1.
In short: (§1)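 Using HEPES–potassium acetate buffer at 33 °C, 1 nM active affinity-purified piRISC with a single synthetic guide was mixed with 0.1 nM transcribed, DNA-blocked target RNA library for 0–8 or 0–960 min, with or without 500 nM GTSF1 partner protein. Uncleaved targets were sequenced and normalised to depth and to weakly complementary targets, and three trials were pooled with k3 capped at 0.0001 min^-1. A burst-and-steady-state fit gave the pre-steady-state cleavage rate.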

Sequence	pre-steady-state target cleavage rate
UCCUGGAUGAGCUUGCAUAGUAUUUAGUCA	0.172 ± 0.015
UCCUGGAUCAGCUUGCAUAGUAUAUAGUAA	0.189 ± 0.019
UCCUGCUACAGCUUGCAUACUAUUUAGAUA	0.0214 ± 0.0094
UCCUGCUACAGCUUGCAUAGCAUUUAGUUA	0.141 ± 0.022
UCCUCCUACAGCUUGCUUAGUAUUAAGUUA	0.116 ± 0.018
UCCUCCUACAGCUUGCAUAGAAUUUAGUUA	0.1 ± 0.021
UCCUGGUACAGCUUGCAUAGUAUUAACUUA	0.0223 ± 0.0097
UCCUGCUACAGCUUGCAUAGUAUUUUCAUA	0.151 ± 0.044
UCCUCCUAGAGCUUCCAUAGUAUUUAGUUA	0.0812 ± 0.025
UCCUCCUACAGGAUGCAUAGUAUUUAGAAA	0.0838 ± 0.015
UCCUGGUACAGCUUGCAUAGUAUUUACAAA	0.0693 ± 0.017
UCCUGCUACAGCUUGCAUAGUUUAUAGUUA	0.0528 ± 0.017
UCCUCCAACAGCUUGCAUAGUAUUUUGUUA	0.108 ± 0.019
UCCUGGUACAGCUUGCAUAGUAAUUUGUUA	0.18 ± 0.05
UCCUCCUACAGCUUGCAUAGAAUUUACAAA	0.0431 ± 0.015
UCCUCCUUCAGCUUGCAUAGUAUUUAGAAA	0.119 ± 0.021
UCCUGCUACAGCUUGGAUACUAUUUAGUUA	0.0884 ± 0.018
UCCUGCUACAGCUUGCAUUGUAUUUAGAAA	0.111 ± 0.03
UCCUGGAACAGCUUGCAUAGUAUAUAGUAA	0.124 ± 0.022
UCCUCCUACAGCUUGCUUAGUAUUUUCAAA	0.0605 ± 0.014

Sequence	pre-steady-state target cleavage rate
UCCUCCUACAGCUUGCAUAGUAUUAAGUAA	0.17 ± 0.037
UCCUCCUACACCUUGCAUAGUAUUUACUUA	0.128 ± 0.038
UCCUGGUACUGCUUGCAUAGUAUAUAGUUA	0.168 ± 0.044
UCCUGGUACUGCUUGCAUAGUAUUUAGAUA	0.0302 ± 0.014
UCCUGGAUCAGCUUGCAUACUAUUUAGUAA	0.0386 ± 0.0077
UCCUGGAUGAGCUUGCAUAGUAUUUAGAUUA	0.165 ± 0.048
UCCUGGAUGAGCUUGCAUAGUAAUUAGAUA	0.0197 ± 0.0088
UCCUGGAACAGCUUGCAUAGAAUUUAGAUA	0.0527 ± 0.018
UCCUCCUACAGCUUGCAUACUAUUUAGAUA	0.0353 ± 0.01
UCCUGGAUCAGCUUGGAUAGUAUUUUGUUA	0.117 ± 0.021
UCCUGGAUGUGCAAGCAUAGUAUUUAGAAA	0.0135 ± 0.0052
UCCUGGAUGAGCUUGCAUACUAUUUAGUAA	0.00877 ± 0.0036
UCCUCCUACAGCUUGCAUAGUAAAAUCAAA	0.0893 ± 0.023
UCCUGGAACAGCUUGCAUAGUAAUUAGAUA	0.0936 ± 0.022
UCCUGGAAGAGCUUGCAUAGAAUUUAGUUA	0.0498 ± 0.011
UCCUCCAACAGCUUCCAUAGUAUUUAGUUA	0.0545 ± 0.017
UCCUCCUACAGCUUGCAUAGUAUAUAGUAA	0.147 ± 0.023
UCCUCCUAGAGCUUGCAUAGUAUUUAGAUA	0.123 ± 0.025
UCCUGGAUCUGCUUCCAUAGUAUUUAGUUA	0.0239 ± 0.0067
UCCUCCUACAGCUUGCAUAGUAAUUAGAAA	0.127 ± 0.032

What follows are sequences tested on EfPiwi piRISC loaded with L1MC piRNA (26 nt) (assay: pre-steady-state target cleavage rate (min^-1); auxiliary factor: 500 nM Ephydatia muelleri Gtsf1; guide: L1MC piRNA 5'p-UAACUAAAUACUAUGCAAGCUGUAGG; MIWI and MILI are mouse PIWI proteins and EfPiwi is from a freshwater sponge; tags in brackets are library labels; higher = faster piRNA-guided slicing of the target). Conditions: not given.
In short: as §1

Sequence	pre-steady-state target cleavage rate
UCCUGGAUGAGCUUGCAUAGUAUUUAGUCA	0.00793 ± 0.0032
UCCUGGAUCAGCUUGCAUAGUAUAUAGUAA	0.00291 ± 0.0023
UCCUGCUACAGCUUGCAUACUAUUUAGAUA	0.00382 ± 0.002
UCCUGCUACAGCUUGCAUAGCAUUUAGUUA	0.00521 ± 0.0016
UCCUCCUACAGCUUGCUUAGUAUUAAGUUA	0.00459 ± 0.0031
UCCUCCUACAGCUUGCAUAGAAUUUAGUUA	0.0078 ± 0.0023
UCCUGGUACAGCUUGCAUAGUAUUAACUUA	0.0032 ± 0.0024
UCCUGCUACAGCUUGCAUAGUAUUUUCAUA	0.00529 ± 0.0027
UCCUCCUAGAGCUUCCAUAGUAUUUAGUUA	0.00302 ± 0.0014
UCCUCCUACAGGAUGCAUAGUAUUUAGAAA	0.00396 ± 0.0014
UCCUGGUACAGCUUGCAUAGUAUUUACAAA	0.003 ± 0.002
UCCUGCUACAGCUUGCAUAGUUUAUAGUUA	0.00312 ± 0.0027
UCCUCCAACAGCUUGCAUAGUAUUUUGUUA	0.00594 ± 0.0025
UCCUGGUACAGCUUGCAUAGUAAUUUGUUA	0.00282 ± 0.0025
UCCUCCUACAGCUUGCAUAGAAUUUACAAA	0.00295 ± 0.0029
UCCUCCUUCAGCUUGCAUAGUAUUUAGAAA	0.00603 ± 0.0031
UCCUGCUACAGCUUGGAUACUAUUUAGUUA	0.00633 ± 0.0024
UCCUGCUACAGCUUGCAUUGUAUUUAGAAA	0.00474 ± 0.0017
UCCUGGAACAGCUUGCAUAGUAUAUAGUAA	0.00251 ± 0.0017
UCCUCCUACAGCUUGCUUAGUAUUUUCAAA	0.00322 ± 0.003

Sequence	pre-steady-state target cleavage rate
UCCUCCUACAGCUUGCAUAGUAUUAAGUAA	0.00642 ± 0.0035
UCCUCCUACACCUUGCAUAGUAUUUACUUA	0.00326 ± 0.0032
UCCUGGUACUGCUUGCAUAGUAUAUAGUUA	0.01 ± 0.0048
UCCUGGUACUGCUUGCAUAGUAUUUAGAUA	0.00378 ± 0.0019
UCCUGGAUCAGCUUGCAUACUAUUUAGUAA	0.00398 ± 0.0023
UCCUGGAUGAGCUUGCAUAGUAUUUAGAUUA	0.00336 ± 0.002
UCCUGGAUGAGCUUGCAUAGUAAUUAGAUA	0.00341 ± 0.0028
UCCUGGAACAGCUUGCAUAGAAUUUAGAUA	0.00187 ± 0.0015
UCCUCCUACAGCUUGCAUACUAUUUAGAUA	0.00315 ± 0.0027
UCCUGGAUCAGCUUGGAUAGUAUUUUGUUA	0.00346 ± 0.0027
UCCUGGAUGUGCAAGCAUAGUAUUUAGAAA	0.00423 ± 0.0039
UCCUGGAUGAGCUUGCAUACUAUUUAGUAA	0.00227 ± 0.0018
UCCUCCUACAGCUUGCAUAGUAAAAUCAAA	0.0042 ± 0.0034
UCCUGGAACAGCUUGCAUAGUAAUUAGAUA	0.00318 ± 0.0015
UCCUGGAAGAGCUUGCAUAGAAUUUAGUUA	0.00403 ± 0.0018
UCCUCCAACAGCUUCCAUAGUAUUUAGUUA	0.00439 ± 0.0021
UCCUCCUACAGCUUGCAUAGUAUAUAGUAA	0.00441 ± 0.002
UCCUCCUAGAGCUUGCAUAGUAUUUAGAUA	0.0043 ± 0.0018
UCCUGGAUCUGCUUCCAUAGUAUUUAGUUA	0.00326 ± 0.0022
UCCUCCUACAGCUUGCAUAGUAAUUAGAAA	0.00474 ± 0.0026
